NR2F2 inh = NR2F2 transcriptional activity inhibitors, primary screen, cell-based, luciferase reporter, HEK293T, luminescence. HEK293T NGFI-A luciferase reporter. inhibition, % at 8.6 µM. 370,000 tested, 0.7% active. AID 686940, 2013;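 active = inhibition above a per-plate cutoff, mean inhibition of test wells between control levels plus 3 SD, cut at about 38% in these data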;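 also: cells cotransfected with COUP-TFII expression vector driving the NGFI-A reporter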
Target sequence (P24468 whole entry, looked up): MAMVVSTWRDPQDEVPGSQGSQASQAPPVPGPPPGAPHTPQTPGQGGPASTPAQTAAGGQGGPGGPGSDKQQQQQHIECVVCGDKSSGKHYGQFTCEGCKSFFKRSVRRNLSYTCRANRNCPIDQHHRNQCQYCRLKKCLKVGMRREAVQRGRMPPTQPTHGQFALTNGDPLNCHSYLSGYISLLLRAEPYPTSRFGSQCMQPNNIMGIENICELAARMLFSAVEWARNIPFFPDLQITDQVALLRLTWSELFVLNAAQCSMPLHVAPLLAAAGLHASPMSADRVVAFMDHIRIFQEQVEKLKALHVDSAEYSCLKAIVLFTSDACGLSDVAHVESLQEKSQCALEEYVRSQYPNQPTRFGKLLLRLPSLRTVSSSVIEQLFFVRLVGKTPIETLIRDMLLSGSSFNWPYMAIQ
Cardio protect = cardioprotection against H2O2-induced cell death, primary screen, uHTS, H9c2 cells, ATPLite luminescence; H9c2 cardiomyocytes, H2O2 injury protection, 2 h; protection from H2O2 cell death, % at 20 µM; 360,000 tested, 0.63% active; AID 588492, 2011;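 active = compounds giving at least 50% protection of heart cells from peroxide-induced death in the single-dose screen, raw or plate-pattern-corrected value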
Gli-Sufu antag = Gli-Sufu pathway antagonists, primary screen, luciferase luminescence, Sufu-KO-LIGHT cells, uHTS; Sufu-KO-LIGHT fibroblasts, Gli luciferase reporter luminescence; inhibition, % at 5 µM; 340,000 tested, 0.74% active; AID 588413, 2011;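 active = inhibition above about 55%, limit read from the data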
SMARCA2 act = SMARCA2 (BRM) function activators, primary screen, cell-based, luminescence, high throughput | MG213 cells, MMTV-luciferase reporter, dexamethasone, overnight | activation, % at 9.1 µM | 370,000 tested, 1% active; in the data active = activation above about 7.8%
GalR3 antag = GalR3 antagonists in HEK293 cells, primary screen, cell-based, fluorescence readout. inhibition, % at 3 µM. 360,000 tested, 0.44% active. HEK293 GalR3-CNG cAMP membrane potential fluorescence; galR3 body fused to GalR1 C-terminus. AID 651719, 2012;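 active = inhibition above the screen-wide average plus 3 SD, cut at about 13% in these data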;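 also: forskolin and galanin both at EC90 stimulate the cells; cAMP rise reported by CNG channel membrane potential dye signal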
FXN GAA850 act = FXN promoter activators, primary screen, cell-based, luciferase luminescence, HEK293 lucGAA850; HEK293 lucGAA850 FXN promoter luciferase reporter, 24 h; percent of 10 µM SAHA response; activation, % at 6 µM; 360,000 tested, 0.56% active;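 active = activation above the average of all compounds screened plus 3 SD, cutoff fixed separately per campaign, cut at about 7.5% in these data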
SMARCA2 conf = SMARCA2 (BRM) function activators, confirmation, cell-based, luminescence, triplicate. shares compounds with SMARCA2 act. 3,500 tested, 30% active. MG213 cells, MMTV-luciferase with dexamethasone, overnight; MG213 cells expressing E1A, Rb sequestered; DMSO wells 0%, reference activator 100%. activation, % at 9.1 µM;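 active = activation above its plate's cutoff, the mean activation of tested wells plus 3 SD, cut at about 7.9% in these data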
VP16 Luc act = GAL4-VP16 luciferase reporter activation, counter-screen for SMARCA2 (BRM) activator project, cell-based, pG5luc, luminescence, high throughput. shares compounds with SMARCA2 act. HEK293 GAL4-VP16 pG5luc reporter; scaled: DMSO wells 0%, SAHA wells 100%. activation, % at 9.1 µM. 3,500 tested, 41% active. AID 686939, 2013;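 active = activation above the solvent-only control well mean plus 3 SD, averaged across control plates, cut at about 5.2% in these data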
A number is an active result; 0 = inactive; - = not tested or not shown. Hits are enriched below; roughly 3.4% of the tested compounds scored in any of these assays.

SMILES	NR2F2 inh	Cardio protect	Gli-Sufu antag	SMARCA2 act	GalR3 antag	FXN GAA850 act	SMARCA2 conf	VP16 Luc act
Cc1cc(=O)oc2c(C)c(OC(C)C(=O)Nc3ccc(N4CCC(C)CC4)cc3)ccc12 (centres undefined)	0	0	0	0	0	0	-	-
O=C(O)c1ccccc1C(=O)c1ccc2oc(=O)[nH]c2c1	0	0	0	0	0	0	-	-
CN(C)CCNC(=O)c1ccccc1	0	0	0	0	0	0	-	-
Cc1cccc(OCCn2c(=O)sc3ccccc32)c1	0	0	0	9.0	0	0	11	10.0
O=P(NC1CCCCC1)(c1ccccc1)c1ccccc1	0	0	0	0	0	0	-	-
COC(=O)c1ccc2nc(-c3ccc(F)cc3)c(Cc3ccccc3C(F)(F)F)n2c1	0	-	-	9.1	0	-	0	0
COc1ccc2c(c1)CC/C(=C/c1ccncc1)C2=O	-	0	0	-	-	0	-	-
O=C(Nc1c(C(=O)Nc2ccccc2)cnn1-c1ccccc1)c1ccco1	0	0	0	9.8	0	0	0	0
COc1ccc(NC(=O)/C=C/c2ccc(S(=O)(=O)N3CCOCC3)cc2)cc1	0	0	0	0	0	0	-	-
CCN(CC)CCCNc1nc2ccccc2c2nc(-c3ccncc3)nn12	0	0	0	23	0	0	35	0
Cc1cccc(-n2c(SCC(=O)N(C)C3CCS(=O)(=O)C3)nc3ccccc3c2=O)c1C (centres undefined)	0	0	0	0	0	0	-	-
NC(=O)[C@@H]1CCOc2c(I)cc([N+](=O)[O-])cc2C(=O)N[C@@H](CO)C(=O)NCC(=O)N1	0	0	0	0	0	0	-	-
CCOc1ccccc1N(CC(=O)Nc1ccc(S(=O)(=O)N2CCOCC2)cc1)S(C)(=O)=O	0	0	0	11.7	0	0	0	0
Cc1ccc(SCC(=O)Nc2ccc(N3CCN(C)CC3)c(F)c2)cc1	0	0	0	10.6	0	0	0	0
COc1ccc(C(=O)N/N=C(/C)c2cccc(NC(=O)C(F)(F)F)c2)cc1	0	0	0	14	0	0	0	7.0
COc1ccc(/C=N/NC(=O)CN(C2=NS(=O)(=O)c3ccccc32)c2ccccc2)cc1OC	0	0	0	8.1	0	0	0	0
COc1ccc(N2C(=O)c3ccc(C(=O)Nc4cc(OC)ccc4OC)cc3C2=O)cc1	0	0	-	0	0	0	-	-
COC(=O)[C@]12C[C@H](CC(=O)N3CCOCC3)C(=O)N(Cc3ccco3)C1=C[C@H](C(C)C)O[C@@H]2C1CC1	0	-	-	9.6	-	-	0	0
Cn1cc(-c2nc3ccccc3[nH]2)c2ccccc21	0	0	0	9.0	0	0	15.2	0
NC(=O)c1cccc(-c2ccnc3c2CC(C(=O)Nc2cccc(Oc4ccccc4)c2)O3)c1 (centres undefined)	-	0	-	-	-	0	-	-
CCC(OCC(O)CN1CCN(CCN2C(=O)c3cccc4cccc(c34)C2=O)CC1)c1ccccc1 (centres undefined)	0	0	0	9.4	0	0	0	0
CCCCCCN1CCN(C2CN(CCCC)S(=O)(=O)C2)CC1 (centres undefined)	0	0	-	8.7	0	-	0	0
CNS(=O)(=O)c1cc(C(=O)OCC(=O)NC2CCCc3ccccc32)ccc1Cl (centres undefined)	0	0	0	0	0	0	-	-
O=[N+]([O-])c1cc2c(cc1/C=N/n1cnnc1)OCO2	0	0	0	0	0	0	-	-
COc1ccc2c(c1OC)C(=O)N(c1ccc(C)cc1)C2	0	0	0	9.4	0	0	14	8.4
SMILES	NR2F2 inh	Cardio protect	Gli-Sufu antag	SMARCA2 act	GalR3 antag	FXN GAA850 act	SMARCA2 conf	VP16 Luc act
CCCCCn1nnnc1C1c2ccccc2OCC(=O)N1Cc1ccco1 (centres undefined)	0	-	-	10.3	-	-	0	0
Cc1cc(C)nc(Sc2nc(Cl)nc(N(c3ccccc3)c3ccccc3)n2)n1	0	0	0	8.3	0	0	9.2	0
CCOC(=O)c1c(NC(=O)CSc2c[nH]c3ccccc23)sc2c1CCCC2	0	0	0	0	-	0	-	-
CCOC(=O)C1CCN(C(=O)c2ccc(OC)cc2OC)CC1	0	0	0	0	0	0	-	-
O=C(/C=C/c1ccccc1)Nc1cccc(C(=O)NC2CC2)c1	0	0	0	13	0	0	0	6.7
CN(C(=O)COC(=O)c1ccc2c(c1)OCO2)C1CCCCC1	0	0	0	9.9	0	0	0	0
COC(=O)C1=C(C)N(C)C(=O)NC1c1ccccc1 (centres undefined)	0	0	0	0	0	0	-	-
O=Cc1ccc(OCc2ccc3ccccc3c2)cc1	0	0	0	8.2	0	0	0	6.1
Cc1ccc(Nc2cccccc2=O)cc1	0	0	0	9.3	0	0	0	8.4
CN(Cc1ccccc1)S(=O)(=O)c1ccc2[nH]c(=O)ccc2c1	0	0	0	8.7	-	0	0	0
O=C1C(=Cc2cccs2)CCc2ccccc21	0	-	-	10	0	-	8.2	7.0
COc1ccc2c(c1)[C@@]1(OCCC=C[C@H]1C)C(=O)N2Cc1ccc(F)cc1	0	-	-	0	0	-	-	-
COC(=O)C1=CN(c2ccc(N3CCOCC3)cc2)C(N)=C(C#N)C1c1ccc(-c2ccccc2)cc1 (centres undefined)	0	-	-	0	0	-	-	-
O=C(Nc1cccc(F)c1)Nc1ccc2c(c1)CCC2	0	0	0	8.8	0	0	9.8	6.5
CC1CCN(C(=S)NCCc2ccccc2)CC1	0	0	0	8.7	0	0	11	6.7
Cc1ccccc1OCc1nc2ccccc2[nH]1	0	0	0	8.9	0	0	0	14
C[C@@H]1CCN(C2CC2)S(=O)(=O)c2ccc(N3CC[C@@H](N(C)C)C3)cc2O1	0	-	-	0	-	-	-	-
Cc1ccc(S(=O)(=O)Nc2ccc(Nc3nccn4c(-c5cccc(OC(F)(F)F)c5)cnc34)cc2)cc1	0	0	-	0	0	0	-	-
COc1ccc(Cl)cc1NS(=O)(=O)c1cccc(C(=O)NCC2(N(C)C)CCCCC2)c1	0	0	0	0	0	0	-	-
CC1=C(C(=O)Nc2ccccn2)C(c2ccc(N(C)C)cc2)n2ncnc2N1 (centres undefined)	0	0	0	8.1	0	0	0	0
CCOC(=O)/C(=C/c1ccc(OC(F)F)cc1)C1=Nn2c(nnc2-c2ccc(Cl)cc2)SC1	0	0	0	0	0	0	-	-
O=C(c1ccc(Cl)cc1)C1CCN(Cc2ccccc2)CC1	0	0	0	8.2	0	0	0	0
CCOC(=O)c1nc2ccc(C)cc2c2c1C1CC(c3c(Cl)cccc31)N2C(=O)OCc1ccccc1 (centres undefined)	0	0	-	0	0	0	-	-
CCCC(=O)Nc1ccc(-c2csc(NNC(C)=O)n2)cc1	0	0	0	12	0	0	0	0
CCCCC[C@H](O)/C=C/[C@@H]1[C@@H](C/C=C\CCCC(=O)OC)[C@@H](O)C[C@H]1O	-	0	0	-	-	0	-	-

Screening results from PubChem BioAssay.
